Experimental data taken from PubChem BioAssay (NCI).
This is part of a sample that, as a whole, favours compounds with a hit. Of some 83,000 tested, about 20% had one in any assay.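 Step 1: grow cells in 96-well plates. Step 2: add test compound at a single concentration. Step 3: incubate 48 h. Step 4: record percent growth.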 A number with no mark means an inactive call. The source made the active and inactive calls. How the source made its calls: active means growth percent below 10; inactive means the rest.

Key:
Experiment in all cases: NCI-60 one-dose screen, 48 h (100 = growth as untreated, 0 = no growth, -100 = all killed)
[1] = test system: HCT-15 colon; conditions: 10 µM unless noted
[2] = test system: SNB-75 CNS; conditions: 10 µM unless noted
[3] = test system: SNB-19 CNS; conditions: 10 µM unless noted
[4] = test system: U251 CNS; conditions: 10 µM unless noted
[5] = test system: SK-MEL-5 melanoma; conditions: 10 µM unless noted
[6] = test system: UACC-62 melanoma; conditions: 10 µM unless noted
[7] = test system: LOX IMVI melanoma; conditions: 10 µM unless noted
[8] = test system: SK-MEL-28 melanoma; conditions: 10 µM unless noted
[9] = test system: SK-MEL-2 melanoma; conditions: 10 µM unless noted
[10] = test system: EKVX NSCLC; conditions: 10 µM unless noted
[11] = test system: SN12C renal; conditions: 10 µM unless noted
[12] = test system: UO-31 renal; conditions: 10 µM unless noted
[13] = test system: TK-10 renal; conditions: 10 µM unless noted
[14] = test system: ACHN renal; conditions: 10 µM unless noted
[15] = test system: CAKI-1 renal; conditions: 10 µM
[16] = test system: A498 renal; conditions: 10 µM unless noted
[17] = test system: CCRF-CEM leukemia; conditions: 10 µM unless noted
[18] = test system: MOLT-4 leukemia; conditions: 10 µM unless noted
[19] = test system: PC-3 prostate; conditions: 10 µM unless noted

Row | Compound | growth [1] | growth [2] | growth [3] | growth [4] | growth [5] | growth [6] | growth [7] | growth [8] | growth [9] | growth [10] | growth [11] | growth [12] | growth [13] | growth [14] | growth [15] | growth [16] | growth [17] | growth [18] | growth [19]
1 | Cc1ccc(NC(=O)c2ccc(CN3CCN(C)CC3)c(C(F)(F)F)c2)cc1Oc1ccc(-c2[nH]nc3ncnc(N)c23)cc1 | 28.8% | 93.3% | 99.2% | -27.7% (active) | 73% | 82.6% | -85.3% (active) | 68.6% | 84.1% | 109% | 80.7% | 83% | 119% | 83% | 92.1% | 113% | 8.05% (active) | 43% | 
2 | c1cncc(-c2cn3nc(-c4c[nH]c5ccccc45)sc3n2)c1 | 27.7% | 51.8% | 61.1% | 69.9% | 23.4% | 55.3% | 46.7% | 55.5% |  | 72.5% | 61.5% | 44.6% | 94.4% | 72.3% | 51.7% | 47.9% | 54.1% |  | 
3 | CC1OC(O[C@@H]2[C@H](O)C(CO)OC(O[C@H]3COC(O[C@H]4CC[C@]5(C)[C@H]6CC[C@]78OC[C@@]9(CC[C@](C)(C=O)C[C@H]97)C(=O)C[C@@]8(C)[C@]6(C)CC[C@H]5C4(C)C)[C@@H](O)[C@@H]3O)[C@H]2OC2OC[C@@H](O)[C@@H](O)[C@@H]2O)[C@@H](O)[C@@H](O)[C@H]1O (some centres undefined) | 95.8% | 81.4% | 90.2% | 95.8% |  |  | 88.1% |  | 99.4% | 89.2% |  | 75.2% | 102% | 97.1% | 84.8% | 132% | 80.5% | 63.6% | 81.4%
4 | CCOC(=O)/C(F)=C/C1CC1CCc1cccc(C(F)(F)F)c1 (centres undefined) | 101% | 102% | 97.1% | 113% | 100% | 96.5% | 102% | 98.8% |  | 101% | 104% | 90.4% | 99.5% | 100% | 89.4% |  | 110% | 104% | 105%
5 | CC(C)N=C(N/C(N)=N/c1nc2ccccc2s1)NC(C)C | 62.5% |  | 48.2% | 57.6% | 62.5% | 61.4% | 1.73% (active) | 74.6% | 107% | 67.6% | 45.6% | 46.4% | 80.6% | 55.4% | 45.2% | 72.8% | 52.9% | 55.2% | 64%
6 | CC(=O)Nc1ccc(NC(=O)Nc2cccc(-c3nc(-c4ccc(NC(=O)c5cccnc5)cc4Cl)no3)c2)cc1C(F)(F)F | 25.7% | -64.1% (active) | -12.2% (active) | -56.1% (active) | -88.2% (active) | -81.6% (active) | -91.9% (active) | -81.8% (active) | -68.5% (active) | -39% (active) | -65% (active) |  | -31.7% (active) | 34.2% | -68.9% (active) | -64.8% (active) | -14.5% (active) | -30.8% (active) | -61.4% (active)
7 | C=CCn1c(SCC(=O)Nc2cccc(C(=O)/C=C/c3ccc(Br)cc3)c2)nc2ccccc2c1=O | 76.3% | 61.8% | 76.8% | 74.6% | 98.4% | 73.4% | 74.8% | 98.2% |  | 106% | 88.8% |  | 102% | 84.5% | 73.7% | 89.3% | 95.5% |  | 
8 | COc1c([C@@H](CC(C)C)OC(C)=O)ccc2c1C(=O)OCc1cc(C)cc(O)c1O2 | 17.3% | 50.6% | 36.3% | 20.1% | 8.29% (active) | 31.3% | 27.5% | 59.1% | 22.2% | 37.6% | 27.8% | 32.3% | 33.6% | 16.1% |  | 61.5% | 31.4% | 21.3% | 29.8%
9 | CS(=O)(=O)c1ccc(-c2nn(-c3ccccc3)cc2/C=N/NC(=O)c2ccncc2)cc1 | 69.5% | 89% | 96.5% | 105% | 105% | 82.4% | 101% | 105% | 107% | 98.4% | 98.6% | 94.2% | 97.3% | 107% | 93.9% | 113% | 102% | 97.2% | 98.2%
